From PubChem BioAssay
Records with an inconclusive call do not appear. Calls of active or inactive are those of the source.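 The calls were made as follows, unless noted: active = growth inhibition above 25% in both replicates, a cutoff set 3 SD above the mean; inconclusive = above 25% in only one replicate; inactive = the rest.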

What was measured:
[1] = reducers of endogenous Her2 protein level, primary screen, SKBR3 breast tumor cells, AlphaScreen, ATP viability (AID 461;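 active = Her2 level under about 52% in both replicate screens, with viability over 70% of control, limit read from the data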;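 as to Her2 level: lower value means less Her2 protein in the cells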;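 as to viability: percent of carrier control wells set as 100% viability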); settings: 18-24 h, measured here: SKBR3 viability, ATP luminescence, at 10 µM
[2] = biological target: Receptor tyrosine-protein kinase erbB-2 (Homo sapiens) (UniProt P04626); experiment: as above; settings: 18-24 h, at 10 µM, stronger effect = lower value
Sequence of Receptor tyrosine-protein kinase erbB-2 (Homo sapiens) (P04626 whole entry, looked up): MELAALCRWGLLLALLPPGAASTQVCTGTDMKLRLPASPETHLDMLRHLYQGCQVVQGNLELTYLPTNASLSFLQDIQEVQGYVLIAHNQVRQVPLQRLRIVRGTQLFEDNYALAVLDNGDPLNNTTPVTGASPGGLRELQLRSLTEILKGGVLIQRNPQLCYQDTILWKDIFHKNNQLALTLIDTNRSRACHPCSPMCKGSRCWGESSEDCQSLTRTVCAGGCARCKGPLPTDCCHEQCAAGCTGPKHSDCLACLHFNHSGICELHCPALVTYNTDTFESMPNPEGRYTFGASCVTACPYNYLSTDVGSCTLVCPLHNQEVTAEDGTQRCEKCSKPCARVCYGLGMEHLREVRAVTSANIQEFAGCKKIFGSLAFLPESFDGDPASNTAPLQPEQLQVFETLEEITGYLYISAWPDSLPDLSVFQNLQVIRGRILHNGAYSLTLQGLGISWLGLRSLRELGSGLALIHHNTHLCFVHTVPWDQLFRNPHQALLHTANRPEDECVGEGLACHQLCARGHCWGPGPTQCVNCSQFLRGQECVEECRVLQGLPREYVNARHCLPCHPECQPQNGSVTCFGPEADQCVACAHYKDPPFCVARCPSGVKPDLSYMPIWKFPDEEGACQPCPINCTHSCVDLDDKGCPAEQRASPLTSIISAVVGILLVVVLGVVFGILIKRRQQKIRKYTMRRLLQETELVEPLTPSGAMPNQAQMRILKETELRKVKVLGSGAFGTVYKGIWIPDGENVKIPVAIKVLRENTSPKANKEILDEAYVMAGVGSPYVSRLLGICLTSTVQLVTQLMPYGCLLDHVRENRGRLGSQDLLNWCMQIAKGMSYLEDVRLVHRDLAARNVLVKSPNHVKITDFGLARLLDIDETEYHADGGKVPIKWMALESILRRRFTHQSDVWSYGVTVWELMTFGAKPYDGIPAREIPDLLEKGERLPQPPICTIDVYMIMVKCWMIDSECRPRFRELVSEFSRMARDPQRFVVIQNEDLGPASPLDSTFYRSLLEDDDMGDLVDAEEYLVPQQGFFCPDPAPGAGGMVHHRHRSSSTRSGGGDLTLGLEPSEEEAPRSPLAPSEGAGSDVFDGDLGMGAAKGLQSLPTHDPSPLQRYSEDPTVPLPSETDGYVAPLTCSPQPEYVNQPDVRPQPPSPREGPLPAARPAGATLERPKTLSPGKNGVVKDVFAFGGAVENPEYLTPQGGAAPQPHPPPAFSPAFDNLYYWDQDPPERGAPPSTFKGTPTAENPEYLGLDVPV

[3] = SK-BR-3 cell growth inhibitors, pilot screen, 24 h, human (AID 572;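 active = viability at or below 10% of carrier control in both of two separate runs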;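 also: compound exposure lasted between 18 and 24 h rather than exactly 24 h; 100% = carrier-treated control wells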); settings: SK-BR-3 viability, CellTiter-Glo luminescence, at 10 µM, stronger effect = lower value
[4] = HUVEC growth inhibition – cell-based, human, primary screen (AID 575;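 active = viability at or below 30% in both replicate assays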;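 also: 100% = median of untreated cell wells with 0.1% DMSO on each plate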); settings: HUVEC proliferation, CellTiter-Glo luminescence, 72 h; at 10 µM; stronger effect = lower value
[5] = growth inhibitors of H69AR lung tumor, primary screen, human, duplicate replicates (AID 580;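 active = viability at or under a set limit in both replicates, limit being median viability minus 3 SD, cut at about 48% in these data, passing the limit was not always enough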;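 also: 100% = mean luminescence of untreated wells and 0% = no signal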); settings: H69AR lung tumor cells viability, ATP luminescence, 72 h; at 10 µM; stronger effect = lower value
[6] = reversal of MRP1-mediated doxorubicin resistance, pilot screen, H69AR cells, doxorubicin co-treatment (AID 601;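 active = viability loss from added drug above about 55%, and viability with drug at most 40%, in both replicates, limit read from the data, passing the limit was not always enough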); settings: CellTiter-Glo, 72 h, at 10 µM; for differential viability (reversal): stronger effect = higher value
[7] = 384-well plate pilot, post-Golgi transport modulator project, inhibition of yeast transport mutant growth (AID 636; in the data active = inhibition above about 31%); settings: absorbance 615 nm, about 18 h, stronger effect = higher value
[8] = growth suppression of yeast trafficking mutant, preliminary HTS, modulators of trafficking downstream of Golgi apparatus project, 1536-format plate, OD 615 nm (AID 637; in the data active = inhibition above about 30%); settings: yeast transport mutant growth, absorbance 615 nm, 18 h; stronger effect = higher value
[9] = OD615 S. cerevisiae growth inhibition, permissive medium, pilot counter-assay, permissive growth control for S. cerevisiae lifespan shortening project (AID 705); settings: OD615, 24 h, at 10 µM, stronger effect = higher value
[10] = Restrictive medium S. cerevisiae growth inhibition, OD615, pilot screen of yeast lifespan reduction project, restrictive growth control (AID 706;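 active = growth inhibition above a set limit, 3 SD over mean compound inhibition, in both replicates, cut at about 43% in these data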;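 also: modified DeaD lifespan yeast strain shifted to restrictive glucose medium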); settings: OD615, 48 h, at 10 µM, stronger effect = higher value
[11] = viability gain of MRP-1-high H69AR cells under doxorubicin, pilot screen, MRP-1 activator project, CellTiter-Glo, duplicate (AID 807;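 active = viability increase at or above a cutoff of the median across tested compounds plus 3 SD, cut at about 8.5% in these data, passing the limit was not always enough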;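 also: compound pretreatment 18-22 h then 72 h combined with doxorubicin; 0% = doxorubicin alone and 100% = vehicle without doxorubicin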); settings: H69AR viability with doxorubicin, CellTiter-Glo luminescence; at 10 µM; stronger effect = higher value
[12] = growth suppression of beta-catenin knockout HCT116, pilot screen, human colon tumor cells (AID 823;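 active = cell viability at or below a set limit in both duplicate runs, the limit being the all-compound median minus 4 SD, cut at about 23% in these data, passing the limit was not always enough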;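 also: 0% = wells killed by 20 µM Hyamine and 100% = untreated DMSO cell wells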); settings: CellTiter-Glo, 60 h, at 10 µM, stronger effect = lower value
[13] = growth suppression of PTEN-deleted HCT116, pilot screen, cell-based, HCT116 clonal line, CellTiter-Glo (AID 824;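 active = viability at or below 27.92% in each of two runs, the all-compound median minus 4 SD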;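 also: 0% = 20 µM Hyamine control and 100% = vehicle cell control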); settings: 60 h, at 10 µM, stronger effect = lower value
[14] = inhibitors of the yeast RAM network, pilot screen, dse1pr::URA3 reporter, 5-FOA selection (AID 869;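 active = inhibition over a set limit, the all-compound mean plus 3 SD, in both replicate runs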;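 also: 0% = DMSO wells with no growth and 100% = 10 µM 1-NA-PP1 with full growth; RAM network block rescues cells from 5-FOA so hits raise OD615 growth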); settings: S. cerevisiae dse1pr::URA3 5-FOA growth, OD615, 2 d; at 10 µM; stronger effect = higher value; strain carries analog-sensitive mutant Cbk1 kinase
[15] = RAM signaling pathway blockade in yeast – S. cerevisiae, Pdr1DBD-CYC8 efflux-inhibited sensitized strain, primary screen (AID 1298;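 active = RAM network inhibition above 8.4% in each of two replicates, 3 SD over the compound average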;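 also: 0% = DMSO untreated cells without growth and 100% = 10 µM 1-NA-PP1 full growth; higher means more yeast growth rescued from 5-FOA killing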); settings: S. cerevisiae cbk1-as DSE1-URA3 strain, 5-FOA growth OD615, 2 d; at 50 µM; stronger effect = higher value
[16] = H69AR cells + 2 uM doxorubicin, measured here: viability with 2 uM doxorubicin, stronger effect = lower value
[17] = H69AR cells, compound alone cytotoxicity

CCN1CCN(C(=O)C2CC(c3ccc(F)cc3)=NO2)CC1 (stereo not drawn)
99.1%: viability [6, 17]
inactive: Her2 level [2] 105% | viability [3] 91.5% | viability [4] 103% | viability [5] 99.1% | differential viability (reversal) ([6]; H69AR cells + 2 uM doxorubicin) 24.1% | inhibition [7] -4.1% | inhibition [8] -6.67% | growth inhibition [9] -3.54% | growth inhibition [10] 3.61% | viability increase [11] 0.82% | viability [12] 95.2% | viability [13] 102% | inhibition [14] 0.095% | RAM network inhibition [15] 2.03%
75.1%: viability [6, 16]
91.5%: viability [1]

COC(=O)C1=C(C)NC2=C(C(=O)CCC2)C1c1coc2ccccc2c1=O (stereo not drawn)
inactive: Her2 level [2] 81% | viability [3] 91% | viability [4] 97.7% | viability [5] 93% | differential viability (reversal) ([6]; H69AR cells + 2 uM doxorubicin) 2.12% | inhibition [7] -3.97% | inhibition [8] -1.5% | growth inhibition [9] -7.39% | growth inhibition [10] 6.02% | viability increase [11] -4.25% | viability [12] 89.4% | viability [13] 90.1% | inhibition [14] 2.04% | RAM network inhibition [15] 1.39%
93%: viability [6, 17]
90.9%: viability [6, 16]
91%: viability [1]

COc1ccc(-c2nc(CSCC(=O)N3CCN(c4cccc(C)c4)C(C)C3)c(C)o2)cc1OC (stereo not drawn)
inactive: Her2 level [2] 67.5% | viability [3] 102% | viability [4] 54.6% | viability [5] 85.7% | differential viability (reversal) ([6]; H69AR cells + 2 uM doxorubicin) -5.97% | inhibition [7] -2.27% | inhibition [8] 1.33% | growth inhibition [9] -4.45% | growth inhibition [10] 8.39% | viability increase [11] 0.02% | viability [12] 56.9% | viability [13] 56.4% | inhibition [14] 1.96% | RAM network inhibition [15] 7.25%
91.7%: viability [6, 16]
102%: viability [1]
85.7%: viability [6, 17]

CCOc1cccc(-c2nnc3n2N=C(c2cc(OC)ccc2OC)CS3)c1
104%: viability [1]
active: viability [5] 13.5% | growth inhibition [10] 50.3% | viability [12] 19.4% | viability [13] 21.2%
13.5%: viability [6, 17]
74.2%: viability [6, 16]
inactive: Her2 level [2] 83.5% | viability [3] 104% | viability [4] 42.4% | differential viability (reversal) ([6]; H69AR cells + 2 uM doxorubicin) -60.8% | inhibition [7] -5.87% | inhibition [8] 1.75% | growth inhibition [9] 16.2% | viability increase [11] -3.98% | inhibition [14] 1.96% | RAM network inhibition [15] 6.09%

CCN1CCN(C(=O)Cn2ncc3ccsc3c2=O)CC1
101%: viability [1]
inactive: Her2 level [2] 110% | viability [3] 101% | viability [4] 89.8% | viability [5] 97% | differential viability (reversal) ([6]; H69AR cells + 2 uM doxorubicin) 4.04% | inhibition [7] -3.73% | inhibition [8] 0.5% | growth inhibition [9] -0.535% | growth inhibition [10] 2.34% | viability increase [11] 1.63% | viability [12] 105% | viability [13] 101% | inhibition [14] 1.72% | RAM network inhibition [15] 0.51%
93%: viability [6, 16]
97%: viability [6, 17]

N#CC(C(=O)Nc1ccccc1)=C1CCCCC1
inactive: Her2 level [2] 89.5% | viability [3] 99% | viability [4] 85.5% | viability [5] 109% | differential viability (reversal) ([6]; H69AR cells + 2 uM doxorubicin) 14.8% | inhibition [7] -4.67% | inhibition [8] -3.55% | growth inhibition [9] -25.1% | growth inhibition [10] -18.8% | viability increase [11] 1.71% | viability [12] 91.2% | viability [13] 102% | inhibition [14] 1.52% | RAM network inhibition [15] 4.92%
94.2%: viability [6, 16]
109%: viability [6, 17]
99%: viability [1]

Cc1ccc(NC(=O)CN(c2ccc3c(c2)OCO3)S(=O)(=O)c2c(C)n[nH]c2C)cc1
93.1%: viability [6, 17]
91.5%: viability [6, 16]
92%: viability [1]
inactive: Her2 level [2] 83% | viability [3] 92% | viability [4] 85.1% | viability [5] 93.1% | differential viability (reversal) ([6]; H69AR cells + 2 uM doxorubicin) 1.52% | inhibition [7] -5.73% | inhibition [8] 2.33% | growth inhibition [9] -13.4% | growth inhibition [10] -19.2% | viability increase [11] 2.09% | viability [12] 95.7% | viability [13] 96.9% | inhibition [14] 3.25% | RAM network inhibition [15] 5.15%

COc1ccccc1NC(=O)CSc1nnc(Cc2cccn2C)n1-c1ccc(F)cc1
inactive: Her2 level [2] 86% | viability [3] 96.5% | viability [4] 95.4% | viability [5] 71.8% | differential viability (reversal) ([6]; H69AR cells + 2 uM doxorubicin) -13.1% | inhibition [7] -4.8% | inhibition [8] -2.67% | growth inhibition [9] -3.11% | growth inhibition [10] 10.8% | viability increase [11] -4.45% | viability [12] 86.7% | viability [13] 86.8% | inhibition [14] 2.05% | RAM network inhibition [15] 2.25%
71.8%: viability [6, 17]
96.5%: viability [1]
84.9%: viability [6, 16]

CC1CC(NC(=O)c2cnc3n(c2=O)CCS3)CC(C)(C)C1 (stereo not drawn)
83.5%: viability [1]
85.6%: viability [6, 16]
91.7%: viability [6, 17]
inactive: Her2 level [2] 108% | viability [3] 83.5% | viability [4] 85.8% | viability [5] 91.7% | differential viability (reversal) ([6]; H69AR cells + 2 uM doxorubicin) 6.09% | inhibition [7] -4.13% | inhibition [8] -3% | growth inhibition [9] -8.98% | growth inhibition [10] -8.4% | viability increase [11] -0.41% | viability [12] 99% | viability [13] 90% | inhibition [14] 0.545% | RAM network inhibition [15] 0.68%
